According to the supplement of paper PMC7156485:
± gives the standard deviation of the averaged measurements.
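Note: TDF denotes transformed human dermal fibroblasts of mesenchymal origin.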

The compounds below were run on HCC1569 (assay: cell number relative to DMSO (% of DMSO); higher = more cells (less growth inhibition / toxicity)). Details: concentration: 10 µM; 24 h.
Outline: (§1)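 HCC1569 and TDF cells (800 per well, 384-well plates, RPMI with 10% FBS) were treated with compounds at 10 µM for 24 h at 37 °C, in triplicate. Cells were fixed in 3.7% formaldehyde and stained with a rabbit anti-H1.0 antibody, an AlexaFluor 647 secondary and DAPI; six fields per well were imaged at ×10. H1.0 nuclear intensity or cell number is expressed as percent of the plate DMSO control, taking the median of replicates. HCC1569 values were smoothed for positional effects.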
With `CC1CCC2C(C)C(=O)OC3OC4(C)CCC1C32OO4` (stereo unspecified) [Artemesinin] the cell number was 102 ± 2.5.
`Cc1sc2c(c1C)C(c1ccc(Cl)cc1)=N[C@@H](CC(N)=O)c1nnc(C)n1-2` showed a cell number of 79.2.
For `CCCN1CC(CSC)CC2c3cccc4[nH]cc(c34)CC21.CS(=O)(=O)O` (stereo unspecified) [Pergolide methanesulfonate], the cell number was 98.8.
With `CN1Cc2c(ccc3c2OCO3)C2C(O)Cc3cc4c(cc3C21)OCO4` (single isomer, unassigned; (+)) [(+)-Chelidonine] the cell number was 58.
For `CC1(CO)C(O)CCC2(C)C1CCC1CC3CC12CCC3(O)CO` (stereo unspecified) [Aphidicolin], the cell number was 79.6.
In the case of `CC(C)c1cc2c(c(O)c1O)C1(C(=O)O)CCCC(C)(C)C1CC2` (stereo unspecified) [Carnosic acid], the cell number is reported as 96.8.
With `Cl.Oc1ccc2c3c1OC1C(O)CCC4(O)C(C2)N(CC2CCC2)CCC314` (stereo unspecified) [Nalbuphine hydrochloride] the cell number was 105.

Each compound was assayed on TDF in the same assay as above. Details: concentration: 10 µM; 24 h.
Outline: as §1
Work on `CNCCc1ccc(O)c(O)c1.Cl` [N-Methyldopamine hydrochloride] yielded a cell number of 92.2.
`NC1(C(=O)O)CCC(C(=O)O)C1` (mixture of isomers) gave a cell number of 106.
`CC1OCC(C[N+](C)(C)C)O1.[I-]` (single isomer, unassigned; (+)) [(+)-cis-Dioxolane iodide] showed a cell number of 103.
`CN(C)C(=O)C(CCN1CCC(O)(c2ccc(Cl)cc2)CC1)(c1ccccc1)c1ccccc1.Cl` [Loperamide.HCl] showed a cell number of 98.6.
`COc1ccc(Cc2nccc3cc(OC)c(OC)cc23)cc1OC.Cl` [Papaverine hydrochloride] was tested, and the cell number was 77.7 ± 7.8.
`CCCN(CCC)C1CCc2cccc(O)c2C1` (racemic) gave a cell number of 88.4.
`COC(C(=O)C(O)C(C)O)C1Cc2cc3cc(OC4CC(OC5CC(O)C(OC)C(C)O5)C(OC(C)=O)C(C)O4)c(C)c(O)c3c(O)c2C(=O)C1OC1CC(OC2CC(OC3CC(C)(O)C(OC(C)=O)C(C)O3)C(O)C(C)O2)C(O)C(C)O1` (stereo unspecified) [Chromomycin A3] showed a cell number of 19.4.
With `CCCN1CCCC2Cc3[nH]ncc3CC21.Cl` (single isomer, unassigned; (-)) [(-)-Quinpirole hydrochloride] the cell number was 101.
`CC(C)N(CCC(C(N)=O)(c1ccccc1)c1ccccn1)C(C)C.O=P(O)(O)O` (stereo unspecified) [Disopyramide phosphate] showed a cell number of 105.
Compound `CCCCCCCCCCCCCCCCOCC(O)COP(=O)([O-])OCC[N+](C)(C)C` (stereo unspecified) has a cell number of 105.
In the case of `Cc1ccc2c(c1)C1(CCN(CCc3nc(-c4ccccc4)oc3C)CC1)OC(=O)N2`, the cell number is reported as 91.1.
`C=C(C)C1C2OC(=O)C1C1(O)CC3OC34C(=O)OC2C14C` (stereo unspecified) [Picrotoxinin] gave a cell number of 105.
`COC1=CC(=O)OC(C=Cc2ccc3c(c2)OCO3)C1` (stereo unspecified) [Methysticin] showed a cell number of 106.
`COc1ccc2c(c1O)-c1c(OC)c(OC)cc3c1C(C2)N(C)CC3.Cl` (single isomer, unassigned; (+)) [(+)-Isocorydine hydrochloride] gave a cell number of 107.
With `CC(N)C(O)c1ccccc1` (stereo unspecified) [Phenylpropanolamine] the cell number was 94.
In the case of `CC1OC(=O)C(C(C)C)NC(=O)C(C(C)C)OC(=O)C(C(C)C)NC(=O)C(C)OC(=O)C(C(C)C)NC(=O)C(C(C)C)OC(=O)C(C(C)C)NC(=O)C(C)OC(=O)C(C(C)C)NC(=O)C(C(C)C)OC(=O)C(C(C)C)NC1=O` (stereo unspecified) [Valinomycin], the cell number is reported as 56.8.
For `Cc1ncc(CNC(=O)N(CCCl)N=O)c(N)n1.Cl` [Nimustine hydrochloride], the cell number was 64.7.
`O=[N+]([O-])c1ncc[nH]1` [Azomycin] gave a cell number of 92.6.
For `CC1CCC2C(C)C3CCC4(O)C(CC5C4CC(=O)C4CC(=O)CCC45C)C3CN2C1` (stereo unspecified) [Sevedindione], the cell number was 110.
`CNC(=O)OCC[N+](C)(C)C.[Cl-]` [Methylcarbamylcholine chloride] was tested, and the cell number was 92.5.
For `CCCN1CCOC2c3cc(O)ccc3OCC21.Cl` (stereo not drawn) [S(+)-PD 128,907 hydrochloride], the cell number was 104.
`CC(C)(O)C1C2OC(=O)C1C1(O)CC3OC34C(=O)OC2C14C` (stereo unspecified) [Picrotonin] gave a cell number of 100.
`CC12CCC3C(CCC4=CC(=O)CCC43C)C1CCC2=O` (stereo unspecified) [4-Androstene-3,17-dione] was tested, and the cell number was 113.
Compound `CN(C(=O)Cc1ccc(Cl)c(Cl)c1)C(CN1CCCC1)c1cccc(OCC(=O)O)c1.Cl` (stereo unspecified) [ICI 204,448 hydrochloride] has a cell number of 104.
